Screening results as filed in PubChem BioAssay.
TDP1 block = blocks human tyrosyl-DNA phosphodiesterase 1 | AID 485290 | 0.28% of 350,000 active | Potency, µM (series often up to 130 µM), for the others: at the highest dose activity change, negative = inhibition, hits mostly inhibitors | recombinant TDP1, AlphaScreen DNA substrate cleavage; note: potency is the fitted concentration of half-maximal effect; nearly all actives have a fitted effect of over 40% in size
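Enzyme-compound mixtures sat 15 min at room temperature, followed by a 5 min reaction with 15 nM final substrate and 10 min with AlphaScreen beads. Recombinant human Tdp1 was used at 1 nM final.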
CtBP-E1A blk = blocks the CtBP interaction with E1A; AlphaScreen GST-E1A/His-CtBP binding, 1536-well; stronger effect = lower value; activity change, % (no concentration beside the values); 0.49% of 340,000 active; in the data active = activity change below about -65%; inconclusive = mostly about -30% to -63%
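Steps: dispense buffer (Tris pH 8.0, NaCl 300 mM, TCEP 1 mM, BSA, Tween 20); add 5X protein mix (GST-E1A, His-CtBP, 125 nM each); pin 23 nL compound; 2 h at 37 °C, dark; add 5X beads (50 ug/mL); 1 h; read.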
Six1-Eya2 inh = Six1/Eya2 interaction inhibition; activity change, % (test concentration not listed); Q15475+O00167; AlphaScreen GST-Six1/His-Eya2 binding, biochemical; stronger effect = lower value; 0.56% of 360,000 active; in the data active = activity change below about -65%; inconclusive = mostly about -30% to -63%
Target sequence (O00167 whole entry, looked up): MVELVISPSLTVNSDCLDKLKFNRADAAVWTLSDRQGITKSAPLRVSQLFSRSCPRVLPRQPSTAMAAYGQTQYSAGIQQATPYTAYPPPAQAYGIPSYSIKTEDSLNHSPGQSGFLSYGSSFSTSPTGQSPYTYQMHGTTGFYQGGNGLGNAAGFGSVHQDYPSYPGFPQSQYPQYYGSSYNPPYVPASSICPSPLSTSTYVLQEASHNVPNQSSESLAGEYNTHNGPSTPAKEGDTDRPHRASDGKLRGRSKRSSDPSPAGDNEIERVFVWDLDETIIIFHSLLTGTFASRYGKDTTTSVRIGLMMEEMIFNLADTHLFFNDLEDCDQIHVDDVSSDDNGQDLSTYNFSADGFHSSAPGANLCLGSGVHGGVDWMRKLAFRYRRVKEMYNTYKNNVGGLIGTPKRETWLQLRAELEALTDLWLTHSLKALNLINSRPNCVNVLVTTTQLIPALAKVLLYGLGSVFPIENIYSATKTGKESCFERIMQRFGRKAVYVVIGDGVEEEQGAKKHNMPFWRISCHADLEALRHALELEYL
Target sequence (Q15475 whole entry, looked up): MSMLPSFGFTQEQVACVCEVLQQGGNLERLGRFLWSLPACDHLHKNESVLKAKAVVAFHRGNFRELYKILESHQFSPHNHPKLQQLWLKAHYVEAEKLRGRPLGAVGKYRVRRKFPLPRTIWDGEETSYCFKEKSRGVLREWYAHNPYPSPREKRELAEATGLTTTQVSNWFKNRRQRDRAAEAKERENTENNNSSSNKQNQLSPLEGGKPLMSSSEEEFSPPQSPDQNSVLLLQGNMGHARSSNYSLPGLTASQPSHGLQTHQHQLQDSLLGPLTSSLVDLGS
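AlphaScreen luminescence read after one hour at 37 °C in darkness. Pin-transferred compounds met GST-Six1 and His-Eya2 protein (5X stock 250 nM/500 nM) plus glutathione donor and Ni-chelate acceptor beads (5X, 50 ug/mL).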
TDP1 cell CPT = DT40-hTDP1 cell growth loss with CPT; chicken DT40 Tdp1-/-;hTDP1 cells + 20 nM CPT, ATP luminescence, 48 h; Potency, µM (highest dose often 46.2 µM), for the others: at the top dose activity change, negative = growth inhibition, hits mostly inhibitors; 12% of 420,000 active; AID 686979; note: potency is the fitted concentration of half-maximal effect; nearly all actives have a fitted effect of over 55% in size
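Chicken DT40 Tdp1-/- cells stably complemented with human TDP1 were seeded at 400 cells/well in medium containing 20 nM camptothecin, exposed to pin-transferred compounds, and grown at 37 °C for at least 48 hr. Viability was read as ATP luminescence.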
TDP1 cell noCPT = qHTS for Inhibitors of human tyrosyl-DNA phosphodiesterase 1 (TDP1): qHTS in cells in absence of CPT; Potency, µM (doses to about 46.2 µM), without a hit: at the top dose activity change, negative = growth inhibition, hits mostly inhibitors; DT40 Tdp1-/- hTDP1 cells, no CPT, ATP luminescence, 48 h; AID 686978, 2013; 15% of 420,000 active; note: potency is the fitted concentration of half-maximal effect; nearly all actives have a fitted effect of over 55% in size
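Camptothecin absent (DMSO only). Human TDP1-complemented DT40 knockout cells, 400 cells/well, 37 °C for minimum 48 hr; ATP measured via CellTiter-Glo, 30 min dark incubation, luminescence.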
IL-1B inflam inh = inflammasome signaling inhibition, IL-1 beta readout; THP-1 LPS/ATP IL-1B secretion, AlphaLISA, 16 h; stronger effect = lower value; activity change, % at 57.5 µM; 4.7% of 360,000 active; in the data active = activity change below about -50%; inconclusive = mostly about -30% to -49%
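Secreted IL-1B measured by AlphaLISA bead assay after 16 h compound exposure of THP-1 cells; compounds (final up to 57.5 uM) added 1 h before LPS (250 ng/mL) and ATP (1.25 mM) stimulation; lower signal means less secretion.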
Numbers without * were called inactive; ? = inconclusive; / = not tested or not shown; ! = not confirmed by another sample; [ ] = dose if it differs, or a comment. Only some compounds are listed: those with a hit (about 18% of all), similar ones and a draw of the others. Unless noted, calls come from the whole dose curve; as a rule, active = well fitted curve in the direction sought with a large enough effect; inconclusive = small, poorly fitted or top-dose-only effect, or another doubt; inactive = no such curve, though single readings can be large; an effect the other way counts as inactive or inconclusive. % is set by controls: 0 for no effect and ±100 for the full control effect.

SMILES	TDP1 block	CtBP-E1A blk	Six1-Eya2 inh	TDP1 cell CPT	TDP1 cell noCPT	IL-1B inflam inh
Cn1c(=O)oc2cc(S(=O)(=O)N3CCCC(C(=O)N4CCN(c5ccc(F)cc5)CC4)C3)ccc21 (stereo not drawn)	-1.3%	/	/	7.31µM*	4.11µM*	/
C/C(=N\NC(=O)c1cc(C)nc2ccccc12)c1ccco1	5.1%	0.2	1.2	12.0%	1.1%	18.1
O=[N+]([O-])c1cccc(S(=O)(=O)Nc2ccc(Cc3ccncc3)cc2)c1	/	/	-0.2	?	?	4.5
Nc1c(C(=O)Nc2ccc(F)cc2)sc2nc(-c3ccco3)ccc12	-7.4%	-2.9	4.3	?	?	-4.5
CC(C)(C)N(Cc1ccccc1)C(=O)COC(=O)CCN1C(=O)C2CC=CCC2C1=O (stereo not drawn)	0.5%	-1.0	-0.1	-3.0%	-15.1%	24.0
CC(C)CC(=O)Nc1ccc(C(=O)OCc2cc(=O)n3nc(C4CCCCC4)sc3n2)cc1	3.8%	/	/	?	?	/
CCCCOc1ccc(C2=CSC3=NCCN23)cc1[N+](=O)[O-]	/	-3.1	-13.1	?	29.1µM*	-25.2
CCCOc1cc(N(CC)CC)ccc1/C=C(/C#N)c1nc2ccc(C)cc2[nH]1	7.3%	-8.1	-9.8	20.6µM*	13µM*	-1.9
Cc1nnc(SCC(=O)Nc2ccc(O)cc2)c2ccccc12	0.2%	-3.1	2.9	21.1%	-7.0%	-98.5*
CC1(C(=O)Nc2cnc3ccccc3c2)CCN1Cc1ccc(OC(F)(F)F)cc1 (stereo not drawn)	/	5.9	0.9	?	?	9.7
CN1OC[C@@H]2CN[C@H](c3cccc(N4CCOCC4)c3)C[C@@H]21	/	1.8	2.0	-3.2%	4.8%	-7.3
CC(C)=CCc1c(-c2ccc(O)cc2O)oc2cc3c(c(O)c2c1=O)C=CC(C)(C)O3	/	-9.0	-7.6	23.1µM*	23.1µM*	?
CCCCCCOC(=O)/C=C/c1c(C)[nH]c(=O)[nH]c1=O	0.0%	-0.2	-3.9	?	4.61µM*	31.0
CCC[C@H]1CN(c2ccc(OC)cc2)C(=O)[C@@H]1CC(=O)Nc1ccccc1	/	4.6	-1.6	?	?	-8.2
O=[N+]([O-])c1cccc(CON=Cc2cc(Cl)ccc2O)c1	/	-8.1	-13.7	-2.4%	?	-27.7
CCOCCCNC(=O)CN(c1cc([N+](=O)[O-])ccc1OC)S(C)(=O)=O	-7.2%	-1.0	-0.1	7.8%	-10.2%	-12.8
CSC[C@@H]1NC(=S)N(c2ccc(C)cc2)C1=O	3.8%	-21.3	-0.4	5.17µM*	2.31µM*	0.0
Cc1ccc(C)c(NC(=O)c2cc(S(=O)(=O)NCCc3ccccc3)ccc2F)c1	2.6%	/	/	23.1µM*	?	/
COc1cccc(-c2sc3ccccc3c2-c2ccc(OCCN3CCCC3)cc2)c1	10.3%	-3.2	-21.5	9.2µM*	8.2µM*	-22.7
COc1cc(CNCc2ccc(OC)cc2OC)cc(OC)c1	/	/	-0.9	?	20.6µM*	-8.3
Cc1nc(N2CCN(c3ccccn3)CC2)c2c(C)c(C(=O)N3CCN(c4ccccc4F)CC3)sc2n1	/	-2.1	-22.7	?	20.6µM*	?
COn1c(-c2ccccc2)nc2c1CCc1c-2no[n+]1[O-]	-0.5%	8.2	6.0	?	?	-63.4*
O=S1(=O)c2ccccc2N(Cc2cccc(Cl)c2)c2ccccc21	1.9%	/	/	?	?	/
CC(=O)c1c(N2CCN(c3ccccc3)CC2)nc(=S)n(-c2ccccc2)c1C	3.0%	-1.0	0.7	23.1µM*	20.6µM*	-65.2*
Cc1ccc(Cn2cccc2/C=C2/C(=N)N3C=CSC3=NC2=O)cc1	2.3%	2.4	5.0	?	?	24.4
SMILES	TDP1 block	CtBP-E1A blk	Six1-Eya2 inh	TDP1 cell CPT	TDP1 cell noCPT	IL-1B inflam inh
O=C(N/N=C/c1cccc(C(F)(F)F)c1)c1cc2c(s1)-c1ccccc1CC2	2.8%	5.4	5.1	?	?	0.0
COC(=O)c1ccc(C(=O)NC2CCSc3ccccc32)cc1 (stereo not drawn)	/	0.0	0.6	-5.7%	0.2%	0.0
COc1cc(OC)cc(C(=O)NNC(=S)NC(=O)c2cccnc2)c1	4.0%	/	-6.4	?	3.66µM*	-0.3
COCCNC(=O)c1c(NC(=O)Cc2coc3cc(C)ccc23)sc2c1CCCC2	1.2%	/	/	23.1µM*	?	/
O=C(c1ccccc1F)N1CCN(S(=O)(=O)c2ccc3c(c2)OCCO3)CC1	2.5%	-2.0	2.2	11.6µM*	?	-16.0
O=C(CN(CCO)c1ccccc1)Nc1cccc(S(=O)(=O)N2CCCC2)c1	8.0%	5.1	-10.8	18.4µM*	?	-3.8
CN1c2ccsc2/C(=N/Nc2ccccc2)CS1(=O)=O	?	-13.9	-18.1	4.11µM*	1.3µM*	?
CC1CN(CCCCOc2cccc(Oc3ccccc3)c2)CC(C)O1 (stereo not drawn)	5.5%	16.0	7.5	?	?	-66.9*
C#CCOCCOCCOCCNc1nc(N2CCN(C(=O)C(Cc3cc4ccccc4[nH]3)n3cc(C(N)C(C)CC)nn3)CC2)nc(N2CCN(C(=O)C(Cc3cc4ccccc4[nH]3)n3cc(C(N)C(C)CC)nn3)CC2)n1 (stereo not drawn)	6.4%	-27.1	-28.3	16.4µM*	?	-26.5
Cc1ccccc1CNC(=O)c1ccccc1N(C)S(=O)(=O)c1ccccc1	/	-11.6	14.0	-9.1%	-29.7%	-20.7
